Drawing on PubChem BioAssay, this text covers inhibition for 63 compounds.

A short description of test [1]: NFkB reporter suppression in cystic fibrosis bronchial cells – cell-based, uHTS hits, panel, cytotoxicity readout, dose response (AID 624344). Conditions: CF bronchial epithelial cells, PAF-induced NFkB reporter inhibition, with PAF, run 1; at 79 µM (top of the series) unless noted.
Assay in test [2]: as above
The note with it: CF bronchial epithelial cells, PAF-induced NFkB reporter inhibition, with PAF, run 2; at 79 µM (top of the series) unless noted.

For `O=C1NCCc2c1[nH]c1c(Cl)ccc(Cl)c21`, the values for the inhibition in test [1] and in test [2] were 101% and 113%, respectively.
The corresponding values for `Cc1nc(N2CCC(C(N)=O)CC2)c2c(-c3cccs3)csc2n1` are 97.5% and 93.8%.
The corresponding values for `CC1(O)CC(c2ccc(Cl)cc2)=NN1C(=O)c1ccc(Cl)cc1` (stereo unspecified) are 109% and 78.5%.
`CCN1CCN(Cc2ccc(NC(=O)c3ccc(C)c(NC(=O)c4cccc5[nH]ccc45)c3)cc2C(F)(F)F)CC1`: the inhibition – broadly, the change of the read-out against control, counted positive when it falls – in test [1] was found to be 84.6%; in test [2], 77.6%.
The corresponding values for `Brc1ccc2ncnc(NCc3ccco3)c2c1` are 109% and 105%.
The corresponding values for `N#Cc1ccsc1NC(=O)c1ccc(Cl)c([N+](=O)[O-])c1` are 74% and 101%.
The corresponding values for `COc1ccc(-c2cc(=O)oc3c(C)c(O)ccc23)cc1` are 94.8% and 101%.
In the case of `Cc1cc(N2C(=O)C(O)=C(C(=O)c3ccc(C)o3)C2c2cccc(Oc3ccccc3)c2)no1` (stereo unspecified), the inhibition is 64% in test [1] and 82.8% in test [2].
The corresponding values for `Cc1cccc(NC(=O)c2cc(-c3ccc(C)s3)nc3ccccc23)n1` are 98.5% and 95.4%.
The corresponding values for `O=[N+]([O-])C1C(c2ccccc2)C12c1ccccc1-c1ccccc12` (stereo unspecified) are 99.1% and 106%.
The corresponding values for `Cc1ccc(CNc2ncnc(N)c2[N+](=O)[O-])cc1` are 87.7% and 80.8%.
For the compound `CC1C(=O)N(Cc2cn(Cc3ccco3)nn2)CCS(=O)(=O)N1Cc1ccc(-c2ccccc2C(F)(F)F)cc1` (stereo unspecified), the inhibition in test [1] is 97.9%; in test [2], 114%.
As for `CN(Cc1ccccc1)c1ncnc(N)c1[N+](=O)[O-]`, the values for the inhibition in test [1] and in test [2] were 115% and 102%, respectively.
The corresponding values for `Cc1ccc(C(=O)c2cncc(Br)c2)cc1` are 86.5% and 93.4%.
The corresponding values for `COc1cc2c(Cc3ccccc3)cncc2cc1O` are 107% and 96.3%.
Regarding `CC(C)C[C@H](CO)Nc1nc(Nc2cccc(Cl)c2)c2ncn(C(C)C)c2n1`, the values for the inhibition in test [1] and in test [2] were 112% and 100%, respectively.
The corresponding values for `COc1ccc(N=Cc2cc3c(cc2O)OC(N)=C(C#N)C3c2ccccc2)cc1` (stereo unspecified) are 76.8% and 47.7%.
With `CCN(CC(=O)Nc1ccc(OC)cc1)C(=O)c1cc(-c2cccs2)nn1-c1ccccc1`, the inhibition in test [1] is 99.6%; in test [2] it was 98.4%.
The corresponding values for `COc1ccc2nc(Nc3nc(CSc4nc5ccccc5[nH]4)cc(=O)[nH]3)nc(C)c2c1` are 108% and 102%.
The corresponding values for `NC(=S)N1OC[C@@H]2COc3ccc4ccccc4c3[C@@H]21` are 114% and 105%.
The corresponding values for `COc1ccc(-c2cnc3c(NC=O)cc(-c4ccccc4OC)cn23)cc1OC` are 93.5% and 102%.
Turning to `COC(=O)c1ccc2c(c1)C(C)(C)C(/C=C/c1ccccc1O)=[N+]2C`, the inhibition is 81.4% in test [1] and 80.5% in test [2].
The corresponding values for `COc1ccc(-c2nc(NC(=O)c3ccc(OCC(=O)Nc4ccc(F)cc4)c(OC)c3)sc2C)cc1` are 91.7% and 96.2%.
The corresponding values for `Nc1ncnc2c1c(-c1ccc(Oc3ccccc3)cc1)cn2C1CCCC1` are 114% and 94.1%.
The corresponding values for `Nc1ncc(-c2ccccc2)c(-c2ccc(O)cc2O)n1` are 100% and 112%.
With `O=C(NCCc1ccccc1)c1coc(=O)c(Br)c1`, the inhibition in test [1] is 84%; in test [2], 106% [at 39.5 µM].
Consider `Cc1ccc(-c2n[nH]c(=S)n2/N=C/c2ccncc2)cc1`, for which the results for the inhibition in test [1] and in test [2] were 111% and 96%, respectively.
The corresponding values for `Nc1ncnc(Sc2ccc(Cl)cc2)c1[N+](=O)[O-]` are 101% and 85.6%.
`O=c1c(O)c(-c2ccccc2)oc2cc(O)cc(O)c12`: the inhibition in test [1] amounted to 103%; in test [2] it was 106%.
The corresponding values for `Cc1ccc2c(c1)C(=O)C(=O)N2Cc1ccc(Br)cc1` are 106% and 113%.
The corresponding values for `O=C(Nc1ccncc1)c1c(Cl)cccc1Cl` are 112% and 101%.
As to `COCCNc1nc(Oc2cncc(Cl)c2)c2sccc2n1`, the figures for the inhibition in test [1] and in test [2] were 100% and 115%, respectively.
The corresponding values for `Cc1ccc2occ(/C=N/NC(=O)c3ccccc3Br)c(=O)c2c1` are 94.7% and 114%.
The corresponding values for `Cc1cccc(C)c1NS(=O)(=O)c1ccc(-c2cnc(C3CC3)o2)cc1` are 112% and 105%.
`NC(=O)c1sc2nc3c(c(-c4ccco4)c2c1N)CCCC3`: the inhibition in test [1] was determined as 114%; in test [2] it was 101%.
The corresponding values for `COC(=O)C1=C(C(=O)OC)[C@@H]2N(Cc3ccccc3)c3ccccc3[C@@]23C[C@@H](C(=O)OC)N(C(=O)c2ccc(Br)cc2)C3=N1` are 101% and 110%.
Regarding `O=C(c1nnsc1S(=O)c1ccc(Cl)cc1)N1CCOCC1` (stereo unspecified), the inhibition was determined as 95.6% in test [1] and 110% [at 19.8 µM] in test [2].
The corresponding values for `C=CCOc1c(OC)cc(/C=N/Nc2cccc(C(=O)O)c2)c(Br)c1Br` are 103% and 105%.
The corresponding values for `O=[N+]([O-])c1ccc(Oc2ccc(F)cc2)c2ccncc12` are 99.2% and 97.3%.
In the case of `COc1ccccc1/C=C/C(=O)c1c2c(c(C)[nH]c1=O)CCCC2`, the inhibition in test [1] worked out at 110%; in test [2], 96%.
On to `NC(c1csc(NC(=O)Nc2cccc(Cl)c2)n1)c1ccccc1Cl` (stereo unspecified), for which the inhibition in test [1] was 96.3%; in test [2], 101%.
The corresponding values for `COc1cccc(-c2cc(NC=O)c3ncc(-c4ccc(C(C)=O)cc4)n3c2)c1` are 84.6% and 93.6%.
On to `C=C1C(=O)O[C@@]23[C@H]1CC[C@@H](C)[C@@H]2CC[C@@]1(C)O[C@@H]31`, for which the inhibition in test [1] worked out at 113%; in test [2], 105%.
The corresponding values for `C=CCN(CC=C)c1ncnc2[nH]ncc12` are 99.9% and 109%.
The corresponding values for `Oc1ccc(Br)cc1-c1nc2cnccn2c1NC1CCCC1` are 101% and 97.8%.
As to `COc1ccc(-n2cc(-c3ccccc3)c3c(N4CC(C)OC(C)C4)ncnc32)cc1` (stereo unspecified), the inhibition in test [1] and in test [2] was 102% each time.
`COc1cccc(C(=O)N2C(C(C)C)COc3cc(Br)ccc3S2(=O)=O)c1` (stereo unspecified): the inhibition in test [1] worked out at 118%; in test [2] it was 101%.
The corresponding values for `CCOc1ccc(NCc2cc3c(C(C)(C)C)nn(-c4ccccc4)c3[nH]c2=O)cc1` are 101% and 109%.
The corresponding values for `c1cc(-c2cnc3cccnn23)c2cccnc2c1` are 114% and 105%.
The corresponding values for `COc1cccc(-c2ccc3ncnc(NCc4cccnc4)c3c2)c1` are 103% and 100%.
On to `O=[N+]([O-])c1ccc(NC(=S)NCCc2ccc(F)cc2)cc1`, for which the inhibition in test [1] was determined as 115%; in test [2], 105%.
The corresponding values for `O=C(/C=C/c1cccs1)Nc1cccc(NC(=O)/C=C/c2cccs2)n1` are 97.2% and 96.4%.
The corresponding values for `COc1ccc(-c2cc(NC=O)c3ncc(-c4ccc(OC)c(OC)c4)n3c2)c(OC)c1` are 95.1% and 86.2%.
The corresponding values for `c1nc(N2CCOCC2)c2c3c(sc2n1)CCCC3` are 98.5% and 107%.
Regarding `C/C=C/COC(=O)c1[nH]c2c(c1C)C(=O)CC(c1ccco1)C2` (stereo unspecified), the results for the inhibition in test [1] and in test [2] were 106% and 92.9%, respectively.
For the compound `COc1cc(CCc2ccccc2)c(C(=O)O)c(O)c1C/C=C(/C)CCC=C(C)C`, the values for the inhibition in test [1] and in test [2] were 104% and 114%, respectively.
The corresponding values for `O=C1N(c2ccccc2C(F)(F)F)O[C@@]1(c1ccccc1)C1CCCCC1` are 99.3% and 105%.
The corresponding values for `C=Cc1ccc(CC2(C)C(=O)Nc3ccc(-c4cccnc4)cc32)cc1` (stereo unspecified) are 113% and 102%.
The corresponding values for `O=C(Nc1cccc(S(=O)(=O)N2CCCCC2)c1)Nc1ccc(Cl)cc1Cl` are 103% and 117%.
Turning to `COc1ccc(CN(CCC(c2ccc(F)cc2)C2CCOC(C)(C)C2)C(=O)c2ccco2)cc1` (stereo unspecified), the inhibition in test [1] turned out to be 105%; in test [2] it was 111%.
The corresponding values for `CC(=O)c1ccc(Nc2ncnc3ccc(Br)cc23)cc1` are 91.3% and 98.4%.
On to `CN1CCC(OC(=O)c2cc3cc(Cl)cc(Cl)c3oc2=O)CC1`, for which the inhibition was determined as 108% in test [1] and 97.8% in test [2].
The corresponding values for `CC1CCc2c(sc3ncnc(N4CCOCC4)c23)C1` (stereo unspecified) are 114% and 101%.
